Measurements taken from PubChem BioAssay (NCI).
About 79,000 compounds went through this panel and 15% of them were active in at least one assay; those are over-represented in the sample as a whole. Values without a mark were called inactive. The source made the active and inactive calls. No stated cut-off is given here; in the data, active means growth inhibition above about 70%; inactive means the rest.

Assay: NCI Yeast Anticancer Drug Screen. Data for the rad14 strain (AID 159);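 further: 0% = growth of vehicle-treated control cultures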
Conditions: S. cerevisiae rad14 strain growth inhibition, stronger effect = higher value
Method: Growth inhibition of yeast strains with defined genetic alterations is measured as a screen for potential anti-cancer activity. Selected strains with alterations in DNA damage repair or cell cycle control were exposed to compounds and growth inhibition was measured relative to vehicle treated controls. The strain used in this assay is rad14

| Structure (SMILES) | growth inhibition (at 1.2 µM) [%] | growth inhibition (at 3.7 µM) [%] | growth inhibition (at 11.0 µM) | growth inhibition (at 33.0 µM) | growth inhibition (at 100.0 µM) |
| --- | --- | --- | --- | --- | --- |
| COc1ccc(C(=O)C(CN(C)C)CN(C)C)cc1 | -13 | -8 | -2% | 19% | 24% |
| CC(=O)OCC1OC2OC(=O)NC2C(OC(C)=O)C1OC(C)=O (stereo not given) | -2 | -1 | -3% | 2% | 2% |
| CC[n+]1oc(C(=O)c2ccc(Cl)cc2)c(-c2ccccc2)c1-c1ccccc1.[Cl][Fe]([Cl])([Cl])[Cl] | 2 | 6 | 12% | 28% | 57% |
| CC(O)=NC(Cc1ccc2ccccc2c1)C(O)=NC(Cc1ccc(Cl)cc1)C(O)=NC(Cc1c[nH]c2ccccc12)C(O)=NC(CO)C(O)=NC(Cc1ccc(O)cc1)C(O)=NC(CCCN=C(N)N)C(O)=NC(CC(C)C)C(O)=NC(CCCN=C(N)N)C(=O)N1CCCC1C(O)=NC(C)C(=N)O (stereo not given) | -5 | 1 | 4% | 7% | 24% |
| CCCCN(CCCC)CCC(O)c1cc2c(Cl)cc(Cl)cc2c2cc(C(F)(F)F)ccc12 (stereo not given) | 23 | 20 | 98% (active) | 99% (active) | 96% (active) |
| Cc1cc(C)c(NC(=S)NC(=O)c2ccccc2)cc1C | -40 | -48 | -40% | -16% | -9% |
| CCOC(=O)COc1c(OC)cc(C2C3=C(COC3=O)Oc3cc4c(cc32)OCO4)cc1OC (stereo not given) | -3 | -3 | 0% | 4% | 15% |
| CCOC(=O)C1N=[N+](c2ccccc2)C(=O)/C1=C\n1c(=S)[nH]c2ccc([N+](=O)[O-])cc21 (stereo not given) | 0 | -2 | 1% | 2% | 8% |
